From the supplement of paper PMC6089552
The campaign covered roughly 3,200 compounds. About 300 (9.4%) showed activity. This is one part of a sample in which actives are shown more often than they occur.

Test system: A673/TR/shEF
Assay: cell viability (LOESS-normalised, relative to median of negative controls) (log2 ratio); higher = more viable cells (less compound effect), active = hit call of the paper (over 3 MAD below the median)
Conditions: treatment time: 72 h
How it was run: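 For three days, A673/TR/shEF Ewing sarcoma cells in 384-well plates (1,500 per well) were treated with library compounds at two or more concentrations or with DMSO controls, after doxycycline had been added or withheld 24 h beforehand to induce EWS-FLI1 shRNA knockdown. Viability was read by CellTiter-Glo luminescence on an Envision reader. The data were LOESS-corrected per plate, divided by the median of negative controls and log2-transformed.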

[1] = 0.25 µM, library screen: screen1, EWS-FLI1 expression: high (no doxycycline)
[2] = 0.25 µM, library screen: screen1, EWS-FLI1 expression: low (doxycycline-induced shRNA knockdown)
[3] = 2.5 µM, library screen: screen1, EWS-FLI1 expression: high (no doxycycline)
[4] = 2.5 µM, library screen: screen1, EWS-FLI1 expression: low (doxycycline-induced shRNA knockdown)
[5] = 0.103 µM, library screen: screen3, EWS-FLI1 expression: high (no doxycycline)
[6] = 0.103 µM, library screen: screen3, EWS-FLI1 expression: low (doxycycline-induced shRNA knockdown)
[7] = 0.308 µM, library screen: screen3, EWS-FLI1 expression: high (no doxycycline)
[8] = 0.308 µM, library screen: screen3, EWS-FLI1 expression: low (doxycycline-induced shRNA knockdown)
[9] = 0.926 µM, library screen: screen3, EWS-FLI1 expression: high (no doxycycline)
[10] = 0.926 µM, library screen: screen3, EWS-FLI1 expression: low (doxycycline-induced shRNA knockdown)
[11] = 2.8 µM, library screen: screen3, EWS-FLI1 expression: high (no doxycycline)
[12] = 2.8 µM, library screen: screen3, EWS-FLI1 expression: low (doxycycline-induced shRNA knockdown)
[13] = 8.3 µM, library screen: screen3, EWS-FLI1 expression: high (no doxycycline)
[14] = 8.3 µM, library screen: screen3, EWS-FLI1 expression: low (doxycycline-induced shRNA knockdown)
[15] = 25 µM, library screen: screen3, EWS-FLI1 expression: high (no doxycycline)
[16] = 25 µM, library screen: screen3, EWS-FLI1 expression: low (doxycycline-induced shRNA knockdown)
[17] = 0.25 µM, library screen: screen2, EWS-FLI1 expression: high (no doxycycline)
[18] = 0.25 µM, library screen: screen2, EWS-FLI1 expression: low (doxycycline-induced shRNA knockdown)
[19] = 2.5 µM, library screen: screen2, EWS-FLI1 expression: high (no doxycycline)
[20] = 2.5 µM, library screen: screen2, EWS-FLI1 expression: low (doxycycline-induced shRNA knockdown)

Measured: cell viability (log2)

CCN(CC)S(=O)(=O)c1ccc(C(=O)N(CCC(=O)OC)c2ccccn2)cc1
inactive: [1] 0.0834 | [2] 0.147 | [3] 0.162 | [4] 0.127

Cn1c(CNc2ccc(C(=N)N)cc2)nc2cc(C(=O)N(CCC(=O)O)c3ccccn3)ccc21
inactive: [5] 0.00826 | [6] 0.00201 | [7] 0.0563 | [8] 0.0276 | [9] 0.0456 | [10] 0.123 | [11] -0.0294 | [12] 0.0652 | [13] 0.0628 | [14] 0.0736 | [15] 0.0838 | [16] 0.0437

CCCCCCOC(=O)/N=C(/N)c1ccc(NCc2nc3cc(C(=O)N(CCC(=O)OCC)c4ccccn4)ccc3n2C)cc1
active: [15] -0.441
inactive: [5] -0.0699 | [6] -0.0234 | [7] -0.0119 | [8] -0.019 | [9] 0.046 | [10] -0.0404 | [11] -0.0778 | [12] 0.0123 | [13] -0.0381 | [14] 0.0285 | [16] 0.0312

NCCCCCN
inactive: [1] 0.0699 | [2] 0.0406 | [3] 0.114 | [4] 0.103

Cc1coc2ccccc2c1=O
inactive: [1] 0.143 | [2] 0.1 | [3] 0.138 | [4] 0.165

CC1=CC(=O)CC(C)(C)[C@@]1(O)/C=C/C(C)=C\C(=O)O
inactive: [1] 0.103 | [2] 0.084 | [3] 0.143 | [4] 0.165

CC(=O)O[C@@H]1CC2C(C)(C)CCC(=O)[C@]2(C)C2CC[C@@]3(C)[C@H](c4ccoc4)OC(=O)C4OC43[C@@]21C (some centres undefined)
inactive: [1] 0.0305 | [2] 0.0828 | [3] 0.127 | [4] 0.0866

O=C(NC(C(=O)N1CCCCC1)=C1CCCCC1)c1ccccc1
inactive: [1] 0.107 | [2] 0.0798 | [3] 0.0724 | [4] 0.127

COC(=O)C1=C(C)N=c2s/c(=C/c3ccc(OC)cc3OC)c(=O)n2C1c1cccs1 (centres undefined)
inactive: [1] 0.0522 | [2] 0.13 | [3] 0.0666 | [4] 0.065

CCCCCCCCc1ccc(CCC(N)(CO)CO)cc1
active: [15] -0.341 | [16] -0.161
inactive: [5] 0.0814 | [6] 0.0528 | [7] 0.0332 | [8] -0.0148 | [9] 0.0328 | [10] 0.0341 | [11] 0.00825 | [12] 0.0473 | [13] -0.0193 | [14] 0.0563

CCCCCCCCCCCC1=C(O)C(=O)C=C(O)C1=O
inactive: [1] 0.161 | [2] 0.0381 | [3] 0.097 | [4] 0.0519

CC(=O)O[C@H]1C[C@@H](OC(C)=O)C(C)(C)C2CC(=O)[C@]3(C)C(CC[C@@]4(C)[C@H](c5ccoc5)OC(=O)[C@H]5O[C@]543)[C@]21C (some centres undefined)
inactive: [1] 0.116 | [2] 0.174 | [3] 0.177 | [4] 0.123

CCCCCCCCCCC[C@@H](C[C@@H]1OC(=O)[C@H]1CCCCCC)OC(=O)[C@H](CC(C)C)NC=O
inactive: [5] 0.0583 | [6] 0.00452 | [1] -0.0226 | [2] 0.0354 | [7] 0.0475 | [8] 0.11 | [9] -0.01 | [10] 0.0194 | [4] 0.178 | [11] -0.0124 | [12] 0.136 | [13] -0.103 | [14] -0.0203 | [15] -0.119 | [16] -0.0365
active: [3] -0.116

COC(=O)C[C@H]1C(C)(C)C2(Cl)O[C@@]34CC2C(=O)[C@]1(C)C3CC[C@]1(C)C4=CC(=O)O[C@H]1c1ccoc1 (some centres undefined)
inactive: [1] 0.0526 | [2] 0.0775 | [3] 0.126 | [4] 0.163

C=C1C(=O)O[C@@H]2C[C@@]3(C)CCC[C@H](C)C3=C[C@H]12
inactive: 0.025 µM, library screen: screen2, EWS-FLI1 expression: high (no doxycycline) 0.148 | 0.025 µM, library screen: screen2, EWS-FLI1 expression: low (doxycycline-induced shRNA knockdown) 0.0581 | [1] 0.0724 | [2] -0.00207 | [17] 0.177 | [18] 0.0288 | [3] 0.152 | [4] 0.0584 | [19] 0.0901 | [20] 0.000642 | 25 µM, library screen: screen2, EWS-FLI1 expression: high (no doxycycline) -0.0554 | 25 µM, library screen: screen2, EWS-FLI1 expression: low (doxycycline-induced shRNA knockdown) -0.102

CN(C)CCCN1c2ccccc2Sc2ccc(Cl)cc21
inactive: [5] 0.0728 | [6] 0.128 | [1] 0.1 | [2] 0.155 | [17] 0.141 | [18] 0.1 | [7] 0.122 | [8] 0.0127 | [9] 0.0627 | [10] 0.015 | [3] 0.206 | [4] 0.191 | [19] 0.129 | [20] 0.0664 | [11] -0.0176 | [12] 0.0383 | [13] 0.101 | [14] 0.0471 | [15] -0.0174 | [16] 0.0242

CN(C)CCCN1c2ccccc2Sc2ccc(C(F)(F)F)cc21
inactive: [1] 0.067 | [2] 0.0785 | [17] 0.0818 | [18] 0.0662 | [3] 0.0754 | [4] 0.158 | [19] 0.181 | [20] 0.0843

CN(C)CCCN1c2ccccc2Sc2ccccc21
active: [19] -1.62 | [20] -0.801
inactive: [1] 0.0889 | [2] 0.0795 | [17] 0.0137 | [18] -0.394 | [3] 0.107 | [4] 0.224

CC(=O)Oc1cc(-c2coc3cc(OC(C)=O)c(OC(C)=O)c(OC(C)=O)c3c2=O)cc(OC(C)=O)c1OC(C)=O
inactive: [1] 0.0397 | [2] -0.0292 | [3] 0.0912 | [4] -0.0545

CC1(C)C=Cc2c(c3c(c4c(=O)c(-c5ccc(O)cc5)coc24)OC(C)(C)CC3)O1
inactive: [1] 0.057 | [2] 0.068 | [3] 0.105 | [4] 0.116

C/C(=C\c1ccc(C(=O)O)cc1)c1ccc2c(c1)C(C)(C)CCC2(C)C
inactive: [17] 0.00709 | [18] 0.0496 | [19] 0.0275 | [20] 0.0889

NC1(C(=O)O)CCc2cc(C(=O)O)ccc21 (centres undefined)
inactive: [18] 0.0469 | [19] 0.0221 | [20] 0.107
active: [17] -0.364

O=C(O)c1ccc2c(c1)OCO2
inactive: [1] 0.146 | [2] 0.102 | [3] 0.137 | [4] 0.0963

C=C(C)Cn1c(COc2ccc(Cl)cc2Cl)n[nH]c1=S
inactive: [1] 0.0645 | [2] -0.015 | [3] 0.0851 | [4] -0.014

CC(C)CC(NP(=O)(O)O[C@@H]1O[C@@H](C)[C@H](O)[C@@H](O)[C@H]1O)C(=O)NC(Cc1c[nH]c2ccccc12)C(=O)O (some centres undefined)
inactive: [17] 0.0833 | [18] 0.00183 | [19] 0.149 | [20] -0.00437

COc1cc(CN2CCN(Cc3ccccc3F)CC2)cc(OC)c1OC
inactive: [1] 0.0928 | [2] 0.0533 | [3] 0.0786 | [4] 0.127

OC[C@H]1N[C@H](CO)[C@@H](O)[C@@H]1O
inactive: [17] 0.176 | [18] 0.0684 | [19] 0.108 | [20] 0.0354

Cc1ccc(C(C)C)c(O)c1C(=O)O
inactive: [1] 0.112 | [2] 0.00973 | [3] 0.164 | [4] 0.0715

CCC(C)C(N)C1=NC(C(=O)N[C@@H](CC(C)C)C(=O)N[C@H](CCC(=O)O)C(=O)N[C@H](C(=O)N[C@H]2CCCCNC(=O)[C@H](CC(N)=O)NC(=O)[C@@H](CC(=O)O)NC(=O)[C@H](Cc3cnc[nH]3)NC(=O)[C@@H](Cc3ccccc3)NC(=O)[C@H]([C@@H](C)CC)NC(=O)[C@@H](CCCN)NC2=O)[C@@H](C)CC)CS1 (some centres undefined)
inactive: [1] 0.0992 | [2] -0.0505 | [3] 0.131 | [4] 0.0875

CC(C)[C@@H]1NC(=O)[C@H](CCCCN)NC(=O)[C@@H](Cc2c[nH]c3ccccc23)NC(=O)[C@H](Cc2ccc(O)cc2)NC(=O)[C@H](C)N(C)C(=O)[C@H](Cc2ccccc2)NC1=O
inactive: [17] 0.191 | [18] 0.085 | [19] 0.149 | [20] 0.111

CC(C)C[C@@H]1NC(=O)[C@H](CCCN)NC(=O)[C@H](C(C)C)NC(=O)[C@H](Cc2ccc(O)cc2)N[C@@H](CCC(=O)O)C(=O)N[C@@H](CC(N)=O)C(=O)[C@@H](Cc2ccccc2)NC(=O)[C@H](Cc2ccccc2)NC(=O)[C@@H]2CCCN2C(=O)[C@@H](Cc2ccccc2)NC1=O
inactive: [2] -0.0111
active: [1] -0.767 | [3] -2.84 | [4] -2.45

CC(C)C[C@@H]1NC(=O)[C@H](CCCN)NC(=O)[C@H](C(C)C)NC(=O)[C@@H]2CCCN2C(=O)[C@@H](Cc2ccccc2)NC(=O)[C@H](CC(C)C)NC(=O)[C@H](CCCN)NC(=O)[C@H](C(C)C)NC(=O)[C@@H]2CCCN2C(=O)[C@@H](Cc2ccccc2)NC1=O
active: [1] -1.96 | [2] -0.176 | [3] -3.79
inactive: [4] -0.0354

CC1=CCCC(=O)C2CC(C)(C)C2CC1 (centres undefined)
inactive: [1] 0.0664 | [2] 0.0572 | [3] 0.102 | [4] 0.0635

CC(=O)O[C@H]1C[C@@]2(C)[C@H](c3ccoc3)OC(=O)[C@H]3O[C@]32[C@@]2(C)C1[C@]1(C)C(C[C@H]2OC(C)=O)C(C)(C)[C@H](OC(C)=O)C[C@@H]1OC(C)=O (some centres undefined)
inactive: [1] -0.00983 | [2] 0.0592 | [3] 0.0456 | [4] 0.0721
